Source: PubChem BioAssay (Paczesny and Yang Labs, IUPUI and University of Michigan)
Only a selection was taken, and hits are over-represented in it overall.
ST2 IL33 inh – blocks human ST2 binding to IL-33. AlphaLISA ST2-Fc/biotin-IL-33 interaction, 1 h. inhibition, % for hits at 17 µM. 78,000 tested, 2.3% active; in the data active = inhibition above about 30%
Target sequence (Q01638 whole entry, looked up): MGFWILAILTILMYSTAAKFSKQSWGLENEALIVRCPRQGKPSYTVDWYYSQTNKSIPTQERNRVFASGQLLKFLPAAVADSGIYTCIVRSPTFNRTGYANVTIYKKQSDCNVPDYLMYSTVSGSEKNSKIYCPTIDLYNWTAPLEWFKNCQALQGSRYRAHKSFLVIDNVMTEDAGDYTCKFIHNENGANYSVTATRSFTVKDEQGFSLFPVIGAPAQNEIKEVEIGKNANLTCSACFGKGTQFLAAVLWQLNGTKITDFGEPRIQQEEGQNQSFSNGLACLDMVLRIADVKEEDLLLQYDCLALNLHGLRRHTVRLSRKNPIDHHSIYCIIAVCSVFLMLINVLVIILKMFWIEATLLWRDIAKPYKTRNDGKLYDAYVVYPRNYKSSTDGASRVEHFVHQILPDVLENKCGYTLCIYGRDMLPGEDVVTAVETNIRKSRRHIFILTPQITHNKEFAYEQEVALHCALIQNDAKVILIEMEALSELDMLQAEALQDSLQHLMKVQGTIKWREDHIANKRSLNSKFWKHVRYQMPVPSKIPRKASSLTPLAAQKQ
Active calls of the source: *; i = inactive.

SMILES	ST2 IL33 inh
O=C(Cn1c2ccccc2c(=O)c2ccccc21)Nc1ccccc1Br	i
Cc1ccc(-n2cnnn2)nc1	i
CC(=O)Oc1ccc2c(=O)c(Oc3ccccc3)c(C)oc2c1OC(C)=O	i
CS(=O)(=O)c1ccc2nc(NC(=O)c3ccccc3C(=O)O)sc2c1	i
Cc1ccc(OCc2cc(=O)n3oc(C)cc3n2)c(NC(=O)c2ccccc2)c1	i
COc1ncc(-c2cc(NCCN(C)C)nc3[nH]ccc23)c(OC)n1	i
Nc1ccc(Br)cc1-c1nc2ccccc2[nH]c1=O	i
O=C(NC[C@H]1O[C@@H](CO)[C@@H](O)[C@H]1N1CCN(c2cccc(C(F)(F)F)c2)CC1)Nc1cccc(Cl)c1	i
O=C1CC(c2ccccc2)CN1C(=O)c1ccc(F)cc1 (stereo not given)	i
Cc1nc2ccccc2c2c1C(=O)N(c1cccnc1Cl)C2=O	i
Cc1ccc(Cl)cc1NC(=O)CN1CCN(Cc2ccccc2F)S1(=O)=O	97%*
O=C(NCc1ccccc1)C1CCC(CNS(=O)(=O)c2cccc3nsnc23)CC1 (stereo not given)	i
Cc1ccc(OCCOCCN2CCOCC2)cc1	i
Cc1ccc(O)c(N=Cc2cccc([N+](=O)[O-])c2O)c1	i
Cc1ccccc1N1CCN(C2CCCN(C(=O)c3scnc3C)C2)CC1 (stereo not given)	i
CCOc1ccccc1NC(=O)c1ccccc1C	i
Cc1ccccc1OCCCN1CCOCC1	i
CCOc1ccc(-c2nc3s/c(=C\c4ccc(C)cc4)c(=O)n3n2)cc1	i
O=C1NCCN(Cc2ccc3ccccc3c2)C1CC(=O)N1CCc2c(Cl)cccc2C1 (stereo not given)	i
CCOc1ccc(NC(=O)C(c2ccccc2)c2ccccc2)cc1	i
O=c1oc2ccccc2c(O)c1C=Nc1cccc(C(F)(F)F)c1	i
CC1=C(C(N)=O)C(c2cccs2)n2nc(SCc3ccccc3Cl)nc2N1 (stereo not given)	i
CCOC(=O)C1(CCc2ccccc2)CCN(C(=O)Nc2ccc(SC)cc2)CC1	i
O=c1[nH]c2ccc(N=Cc3ccc(O)cc3O)cc2[nH]1	i
Cc1ccc(CSC2=NCCN2C(=O)c2c(F)cccc2F)cc1	i
SMILES	ST2 IL33 inh
CN1C[C@@H](NC(=O)CC(C)(C)C)C[C@H]1c1nc(-c2cnccn2)no1	34%*
C=CCN(CC=C)S(=O)(=O)c1ccc(C(=O)N=c2sc3cc(F)ccc3n2C)cc1	i
Oc1ccc(-c2[nH]ncc2Oc2ccccc2)c(O)c1	i
CCN1C(C(=O)c2ccccc2)=C(Nc2ccccc2C)c2ccccc2S1(=O)=O	31%*
CCCSc1nc2c(c(=O)n1-c1ccc(Cl)cc1)SCC2	i
COc1cccc(CC(=O)NCc2cnn3ccccc23)c1	33%*
COc1ccc(NC2=C(C)C(=O)CC2)cc1	i
CC/C=C\CCO[C@@H]1O[C@H](CO)[C@@H](O)[C@H](O)[C@H]1O	31%*
Cc1cccn2c(=O)c(C=Nc3cccc(Cl)c3)c(NCc3ccco3)nc12	i
COc1ccc(CC2(C)OC(c3ccc([N+](=O)[O-])cc3)=NN2C(C)=O)cc1 (stereo not given)	49%*
O=C(Nc1nc(-c2ccccn2)cs1)c1ccc(C(=O)c2ccccc2)cc1	i
O=C(O)CCCc1c[nH]c2ccccc12	i
CC(=O)N1CCC(Oc2ccc(Cl)cc2C(=O)NC2(c3ccccc3)CC2)CC1	i
O=C(CS(=O)(=O)c1c[nH]c2ccccc12)Nc1ccc2c(c1)OCO2	i
O=S(=O)(Nc1ccc(Oc2ccccc2)cc1)c1ccc(Cl)cc1	i
Cc1c(C(=O)Nc2ccccc2[N+](=O)[O-])csc1-c1ccccc1	35%*
O=C(C[C@@H]1CCNC[C@@H]1Cc1cc(COc2ccccc2)on1)N1CCN(c2ccccc2)CC1	42%*
CC1=C(C(=O)OC2CCCCC2)C(c2cccc(Cl)c2)n2nnnc2N1 (stereo not given)	i
Cc1oc(-c2cc3c(cc2Cl)OCO3)nc1CN(C)Cc1ccc(C(F)(F)F)cc1	i
Cc1cc(-c2cc(NC3CCNCC3)nc3[nH]ccc23)c(=O)[nH]c1C	38%*
COC(=O)c1c(NC(=O)COc2cccc(Br)c2)sc2c1CCCC2	i
CCOc1cc(/C=C2/SC(=Nc3ccccc3)NC2=O)ccc1OC	i
CCS(=O)(=O)N1CCN(c2c(Cl)cccc2[N+](=O)[O-])CC1	i
NC(=O)c1ccccc1-c1cccc(OC(F)(F)F)c1	i
COc1ccc(Br)cc1/C=C1\C(=O)Nc2ccc(Br)cc21	36%*
SMILES	ST2 IL33 inh
C=CCSc1nc(O)c(C(C)CC)c(=O)[nH]1 (stereo not given)	i
COc1cccc(CCC(=O)N(C)C2CCCN(C3Cc4ccccc4C3)C2)c1 (stereo not given)	i
COc1cc(Br)cc(/C=C2/NC(=O)NC2=O)c1O	i
CN(CC1COCCO1)c1nc(-c2cccnc2)nc2c1cnn2C (stereo not given)	34%*
O=C(CN1C(=O)/C(=C\c2cccc(Cl)c2)Sc2ccccc21)NCCN1CCCCCC1	43%*
N#C/C(=C\c1cccc(Br)c1)c1nc2ccccc2[nH]1	i
O=C(O)CCC(=O)N[C@H]1CCN2C(=O)c3cc(-c4ccccc4F)ccc3NC(=O)[C@H]12	i
CCN(CC)C(=O)[C@@H]1C[C@@H](N)CN1C(=O)c1cc2ccccc2n(C)c1=O	i
O=c1[nH]c(/C=C\c2ccccc2Cl)c([N+](=O)[O-])c(=O)[nH]1	i
O=C(Nc1cccc(F)c1)N1CCN(c2ccc(F)cc2)CC1	i
Cc1ccc(CN2CCNC(=O)C2CC(=O)NCCC2=CCCCC2)o1 (stereo not given)	i
COc1ccc(CC(=O)Nc2ccc(C)c([N+](=O)[O-])c2)cc1	i
CCOC(=O)c1c(C)oc2c(Cl)cc(NS(=O)(=O)c3ccc(Br)cc3)cc12	i
C=CCN(C(=O)CCS(=O)(=O)c1cccc2nonc12)c1ccccc1	i
Cc1cc(S(=O)(=O)N2CCN(S(=O)(=O)c3ccc(Cl)c(C)c3)CC2)ccc1Cl	i
O=[N+]([O-])c1ccc(C2CNC(c3ccc4c(c3)OCO4)O2)cc1 (stereo not given)	i
CC(C)(C)c1ccc(Cn2c(N)nc3ccccc32)cc1	i
Oc1ccc(-c2[nH]ncc2Oc2ccccc2)c(O)c1O	51%*
COC(=O)c1nc2n(n1)C(c1ccc(Br)cc1)C1=C(CC(C)(C)CC1=O)N2 (stereo not given)	i
CCOc1cccc(OCCCCN2CCN(C)CC2)c1	i
Cc1ccc(C)n1-c1ccc(OCC(=O)O)cc1	64%*
COc1ccc(C(=O)Nc2cccc(Cl)c2Cl)cc1Cl	i
CN(C)S(=O)(=O)CCNC(=O)c1cccc(-c2ncc[nH]2)c1	i
Cc1cc([O-])c2n(cn[n+]2Cc2ccccc2)n1	i
CCCc1ccc(Oc2coc3cc(O)ccc3c2=O)cc1	i
COc1ccc(NC(=O)CN2C(=O)C3CCCCN3c3ccc(C(=O)N(C)C)cc32)cc1OC (stereo not given)	i
COc1ccc(CCNc2oc(COc3ccc(Cl)cc3)nc2C#N)cc1	38%*
CCOc1ccc(NC(=O)c2oc3ccccc3c2NC(=O)c2cccs2)cc1	i
Cc1nn(-c2ccccn2)c2c1C(=O)/C(=C\Nc1ccccc1Cl)CC2	31%*
